BLM inh – qHTS Assay for Inhibitors of Bloom's syndrome helicase (BLM) | RecQ-like DNA helicase BLM (Homo sapiens), P54132 | recombinant BLM DNA unwinding, fluorescence dequenching | Potency, µM (top dose mostly 56.1 µM), inactives show at the top dose activity change, negative = inhibition, hits mostly inhibitors | actives 0.2% (n = 350,000) | AID 2528, 2010;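 further: potency means the concentration at half of the fitted maximal effect; plate controls were vehicle for no effect and no enzyme for full effect; nearly all actives have a fitted effect of over 35% in size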
KAT2A inh – qHTS Assay for Inhibitors of GCN5L2; GCN5L2 HAT assay, ThioGlo1 CoA-SH fluorescence; Potency, µM (series often up to 58.9 µM), for the others: at the top dose activity change, negative = inhibition, usual class: inhibitors; actives 0.21% (n = 390,000); AID 504327, 2011; further: potency means the concentration at half of the fitted maximal effect
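GCN5L2 (20nM final) in 50mM HEPES, 0.1mM EDTA pH 7.5, 0.01% Tween-20 was preincubated 15 min at room temperature with compound, then given ThioGlo1 (50uM), H3(1-25) peptide (75uM) and acetyl-CoA (70uM); CoA-thiol fluorescence (Ex340/Em540) was read at 0 and 20 min.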
FEN1 inhibitor – qHTS Assay for the Inhibitors of Human Flap endonuclease 1 (FEN1); actives 0.35% (n = 390,000); P39748; Potency, µM (doses to about 114 µM), for inactives: at the top dose activity change, negative = inhibition, actives largely listed as inhibitors; Recombinant FEN1 flap cleavage, fluorescence, 15 min; further: potency means the concentration at half of the fitted maximal effect; nearly all actives have a fitted effect of over 65% in size
Target sequence (P39748 whole entry, looked up): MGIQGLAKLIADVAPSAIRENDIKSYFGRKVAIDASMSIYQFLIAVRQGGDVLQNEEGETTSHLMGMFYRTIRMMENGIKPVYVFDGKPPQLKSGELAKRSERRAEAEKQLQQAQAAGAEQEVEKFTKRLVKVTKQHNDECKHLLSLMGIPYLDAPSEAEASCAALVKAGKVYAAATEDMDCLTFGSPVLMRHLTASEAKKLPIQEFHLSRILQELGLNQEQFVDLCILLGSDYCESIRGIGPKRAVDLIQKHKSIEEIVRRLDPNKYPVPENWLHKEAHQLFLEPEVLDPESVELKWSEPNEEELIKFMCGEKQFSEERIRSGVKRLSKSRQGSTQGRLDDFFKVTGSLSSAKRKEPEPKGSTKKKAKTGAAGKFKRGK
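Potency values derive from four-parameter Hill fits of normalized qHTS data. The reaction used 10 nM FEN1 preincubated 15 min at room temperature with compound, then 50 nM DNA substrate, read at 0 and 15 min.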
RECQ1 helicase – qHTS Assay for Inhibitors of RecQ-Like Dna Helicase 1 (RECQ1) | Potency, µM (doses to about 57.3 µM), for the others: at the highest dose activity, negative = inhibition, hits mostly inhibitors | RECQ1 DNA unwinding, red fluorescence kinetic read | actives 0.54% (n = 240,000) | ATP-dependent DNA helicase Q1 (Homo sapiens), P46063;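 further: potency means the concentration at half of the fitted maximal effect; plate controls were vehicle for no effect and no enzyme for full effect; nearly all actives have a fitted effect of over 30% in size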
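RECQ1T1 50 nM; forked duplex (20 bp + 30-nt ss tails) 200 nM, ATP 2 mM final; pH 8.0, 2 mM MgCl2, 2.5 ug/ml poly(dI-dC); 15 min compound preincubation; discontinuous kinetic read over 2 h at RT.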
APEX1 inh – qHTS Assay for Inhibitors of the Human Apurinic/apyrimidinic Endonuclease 1 (APE1) | actives 0.35% (n = 350,000) | Potency, µM (doses to about 65.8 µM), without a hit: at the highest dose activity change, negative = inhibition, usual class: inhibitors | recombinant APE1, TAMRA/BHQ-2 abasic DNA cleavage fluorescence | AID 2517, 2012 | DNA repair nuclease/redox regulator APEX1 (Homo sapiens), P27695;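 further: potency means the concentration at half of the fitted maximal effect; plate controls were vehicle for no effect and reference inhibitor for full effect; nearly all actives have a fitted effect of over 55% in size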
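Readout is kinetic fluorescence (ex 525, em 598 nm) from cleavage of 50 nM TAMRA/BHQ-2 THF abasic duplex by 0.75 nM APE1, compound added 15 min beforehand at RT.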
PI5P4Ka inh – qHTS for Inhibitors of phosphatidylinositol 5-phosphate 4-kinase (PI5P4K) | Phosphatidylinositol 5-phosphate 4-kinase type-2 alpha (Homo sapiens), P48426 | PI5P4Kalpha enzyme, ADP-Glo luminescence, 60 min; stronger effect = lower value | max response, % | actives 1.2% (n = 330,000) | AID 652105, 2013; active means max response of -50% or lower; inconclusive means between -30% and -50%; inactive means -30% or higher; further: value at the top dose of about 77 µM
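Controls without substrate or without enzyme flank wells where PI5P4Kalpha converts substrate using 5 microM ATP (final). Incubation lasts 60 minutes at room temperature; ADP formed is read by ADP-Glo luminescence.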
* = called active by the depositor; i = inactive; ? = inconclusive; · = no result shown; ! = a repeat was not active; [ ] = another dose, or the depositor's remark. This is a sample that favours compounds with a hit; in the whole collection about 1.5% have one here. Unless noted, the call rests on the fitted dose curve; in most records, active means well fitted curve in the direction sought with a large enough effect; inconclusive means small, poorly fitted or top-dose-only effect, or another doubt; inactive means no such curve, though single readings can be large; an effect the other way counts as inactive or inconclusive. Unless noted, on the % scale 0 is the no-effect control and ±100 the full control effect.

SMILES | BLM inh | KAT2A inh | FEN1 inhibitor | RECQ1 helicase | APEX1 inh | PI5P4Ka inh
COc1ccc(C(=O)COC(=O)c2cnc(C)cn2)c(OC)c1 | · | -4.1% | -0.3% | · | 29.0% | -55.6*
CC(C)OCCCNc1nc(-c2ccccc2)nc2ccccc12 | -8.0% | -14.4% | -30.7% | · | 3.5% | 17.7
CCOc1ccc2nc(SCC(=O)Nc3ccc(S(=O)(=O)N4CCCC4)cc3)c(C)cc2c1 | -2.8% | 33.9% | 39.8µM* | -9.0% | 11.7% | -0.3
O=S(=O)(c1ccc(-c2n[nH]c(=S)o2)cc1)N1CCCCC1 | -2.3% | -1.3% | 3.3% | · | 2.3% | -77.4*
CCN(CC)CCC[C@H](C)Nc1c2ccc(Cl)cc2nc2ccc(OC)cc12 | -10.5%[21.4 µM] | -2.2%[21.4 µM] | · | -5.0%[25.9 µM] | · | ·
C/C=C/C=C\C(=O)Nc1cccc(C2=NOC3(C2)C[C@@H](C(N)=O)N(C(=O)c2cc([N+](=O)[O-])cc([N+](=O)[O-])c2C)C3)c1 (stereo partly drawn) | -4.9% | 8.3% | 9.0% | i | 11.1% | -71.2*
COc1cc(/C=C2\C(=O)NN(c3ccccc3)C2=O)cc([N+](=O)[O-])c1O | -6.7% | -13.6% | ? | -18.9% | ? | -69.7*
CC(=O)Nc1ccc(S(=O)(=O)O)c2cc(S(=O)(=O)O)c(N=Nc3ccc(N=Nc4ccc(S(=O)(=O)O)cc4)c4ccc(S(=O)(=O)O)cc34)c(O)c12 | · | · | 1.26µM* | · | · | ·
O=C(Cc1cccc2c(=O)cc(-c3ccccc3)oc12)OCCN1CCOCC1 | · | · | · | · | · | 2.4
Cc1ccc(C(=O)Oc2ccc(C(=O)COC(=O)C3CC(=O)N(Cc4ccco4)C3)cc2)cc1 (stereo not drawn) | -27.9% | -17.8% | -23.6% | -28.8% | 31.6µM* | ?
COc1cc(Br)c(CC(=O)NO)cc1OC | · | · | 1.0% | · | · | ·
CCCNC(=O)N1N=C(c2ccc(N)cc2)c2cc3c(cc2C1C)OCO3 (stereo not drawn) | -1.1% | -12.7% | · | i | -1.5% | ·
CC1=Nc2ccccc2/C1=C\c1sc(Nc2ccc(C)cc2)nc1O | -9.1% | -2.5% | -18.4% | -4.2% | -3.0% | -66.1*
O=C(C[N+]12CCCc3cccc(c31)CCC2)c1ccc(Cl)c2ccccc12 | · | · | 13.3% | · | · | ·
CCCS(=O)(=O)Nc1ccc(Nc2c3ccccc3nc3ccccc23)c(OC)c1 | · | · | ? | · | · | -0.4
CCOc1cc(C2NC(=O)c3c(sc4c3CCN(C)C4)N2)ccc1OC(=O)c1ccccc1Cl (stereo not drawn) | -1.7% | 0.7% | 89.1µM* | · | · | ·
CSC1=C(C#N)C(=O)NC(c2ccccc2O)S1 (stereo not drawn) | 0.0% | -2.1% | 5.0% | i | 7.3% | -15.4
CC(C)(C)c1ccc(C(=O)C[n+]2cccc(Br)c2)cc1 | · | · | -2.4% | · | · | ·
Nc1ccccc1[N+](=O)[O-] | · | · | · | -13.1% | -0.2% | ·
CCOc1ccc(NC(=O)CSc2nnc3c(n2)[nH]c2ccc(S(=O)(=O)N4CCCCC4)cc23)cc1 | · | · | 2.2% | · | · | ·
CC1(C)OC2C(CO)OC(n3cnc4c(=S)nc(N)[nH]c43)C2O1 (stereo not drawn) | · | · | · | · | · | -22.9
O=S(=O)(c1ccc(-c2n[nH]c(=S)o2)cc1)N1CCCC1 | -4.7% | -3.6% | 1.0% | · | 5.2% | -82.5*
S=C([S-])NCCNC(=S)[S-].[Zn+2] | · | · | · | 31.6µM* | 15.8µM* | ·
CCCCC[C@H](O)/C=C/C1=C(CCCCCCC(=O)O)C(=O)CC1 | 29.0% | -3.5% | -2.7% | 10µM*! | -9.3% | -12.6
O=C(c1cc(-c2ccco2)nc2ccccc12)N1CCN(Cc2ccccc2)CC1 | · | -18.1% | -21.6% | · | -5.9% | -25.8
COc1ccc(Cl)cc1NC(=S)NNC(=O)C1(C)CC1(Cl)Cl (stereo not drawn) | -2.7% | -0.4% | 8.8% | 2.8% | -0.8% | -51.7*
COc1ccc(CNC(=O)c2cc3c(=O)n4ccccc4nc3n(Cc3cccnc3)c2=N)cc1 | -10.2% | -1.3% | -10.8% | 14.1µM* | 16.4% | ·
CN(C)c1ccc(CNc2nc3ccccc3s2)cc1 | -1.8% | -0.2% | · | · | -4.2% | ·
C=CC[n+]1cccc2cc(Br)ccc21 | · | · | -1.9% | · | · | ·
O=C(CSc1ncccc1C(=O)O)Nc1ccc2c(c1)OCCO2 | -0.2% | -1.8% | -6.1% | · | 20.4% | -52.2*
